# From PubChem
# SMN2 splice up: SMN2 splice variant enhancement | HEK293 SMN2-luciferase splicing reporter, luminescence, 30-36 h | Potency, µM (titrated, usually from 46.1 µM), for inactives: at the top dose activity change, positive = activation, most hits filed as activators | 2.8% of 210,000 active; note: % of control where 0% means no effect; nearly all actives have a fitted effect of over 55% in size
#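 HEK293 cells carry an SMN2 […]–luciferase reporter in which exon 7 inclusion puts luciferase in frame. Cells were plated 10-12 h before compound addition, then incubated 30-36 h at 37C. ONE-Glo luminescence was read; sodium butyrate at 4.5 mM final served as control.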
# NPC1 prom act: activators of NPC1 promoter; Potency, µM (highest dose often 9.22 µM), for the others: at the highest dose activation, hits mostly activators; AID 485313; 2.4% of 320,000 active; Huh7 NPC1 promoter luciferase reporter, 24 h; note: % of control where 0% means no effect; nearly all actives have a fitted effect of over 60% in size
#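 Quantitative HTS used a cell-based reporter: Huh7 cells stably bearing the NPC1 promoter upstream of luciferase were treated with compounds for 24 h, and promoter activation was read as luminescence.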
# FLuc modulator: firefly luciferase modulation, counter-screen for miR-21 project; P08659; purified FLuc, Km substrates, luminescence inhibition; Potency, µM (top dose mostly 57.5 µM), inactives show top-dose activity change, negative = inhibition, actives largely listed as inhibitors; 6.9% of 360,000 active; AID 588342;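 note: plate controls were vehicle for no effect and reference inhibitor for full effect; nearly all actives have a fitted effect of over 55% in size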
# Target sequence (P08659 whole entry, looked up): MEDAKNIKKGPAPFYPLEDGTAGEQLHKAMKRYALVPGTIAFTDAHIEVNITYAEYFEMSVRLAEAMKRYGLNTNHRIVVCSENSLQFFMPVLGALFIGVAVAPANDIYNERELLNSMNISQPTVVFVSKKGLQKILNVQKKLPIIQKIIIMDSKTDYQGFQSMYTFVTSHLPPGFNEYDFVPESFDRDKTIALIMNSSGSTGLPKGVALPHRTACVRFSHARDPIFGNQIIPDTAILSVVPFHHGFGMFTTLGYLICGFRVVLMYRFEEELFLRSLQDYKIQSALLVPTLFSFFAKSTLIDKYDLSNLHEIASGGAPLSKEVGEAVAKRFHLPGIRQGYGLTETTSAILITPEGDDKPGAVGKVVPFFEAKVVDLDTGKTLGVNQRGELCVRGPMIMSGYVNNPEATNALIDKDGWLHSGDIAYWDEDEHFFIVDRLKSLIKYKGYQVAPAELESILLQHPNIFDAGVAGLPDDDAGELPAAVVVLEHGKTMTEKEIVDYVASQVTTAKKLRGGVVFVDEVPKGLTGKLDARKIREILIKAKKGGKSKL
#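 Purified P. pyralis luciferase (10nM final) with 10uM D-luciferin and 10uM ATP (Km levels) in 50mM Tris acetate pH 7.5, 10mM Mg acetate, 0.01% Tween-20, 0.05% BSA; qHTS 6-point titration, ~60 µM downward; luminescence read.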
# ELG1 genotox: genotoxicity induction in ELG1-luciferase HEK293T cells. Potency, µM (highest dose often 46 µM), without a hit: at the highest dose activity change, positive = activation, usual class: activators. AID 504466. 1.3% of 330,000 active. HEK293T ELG1-luciferase reporter, luminescence, 16 h; note: % of control where 0% means no effect; nearly all actives have a fitted effect of over 60% in size
#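 Luminescence read-out: rising ELG1-luciferase signal, reflecting elevated ELG1 protein under genetic stress, flags genotoxic compounds. Cells were treated for 16 hr at 37 °C before ONE-Glo detection.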
# KinaseGlo FLuc: Kinase-Glo luciferase inhibition (counter-screen); 0.28% of 200,000 active; Kinase-Glo luciferase, ATP luminescence, 8 min; Potency, µM (titrated, usually from 38.3 µM), for the others: top-dose activity change, negative = inhibition, hits mostly inhibitors; Q27757; AID 1379; note: % is set by controls: 0 for no effect and ±100 for the full control effect; nearly all actives have a fitted effect of over 60% in size
#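 Luminescence was the read-out, taken after 8-minute incubation at ambient temperature. Luciferase turned over luciferin with 10 uM ATP in imidazole pH 7.2 buffer containing KCl, MgCl2, Tween 20 and BSA.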
# Rab9 prom act: activators of Rab9 promoter; Huh7 Rab9 promoter-luciferase reporter, luminescence, 24 h; Potency, µM (highest dose often 9.22 µM), for the others: at the highest dose activation, negative = inhibition, usual class: activators; 2.8% of 320,000 active; AID 485297; note: % of control where 0% means no effect; nearly all actives have a fitted effect of over 60% in size
#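 Cell-based reporter: Huh7 stable for Rab9 promoter-driven luciferase, plated in reduced-serum medium with 10% FBS at 1500 cells/well, compound-treated 24 h at 37 °C, luminescence read after 10 min reagent.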
# An asterisk follows results filed as active; ? = inconclusive; nt = no result shown; ! = not confirmed by another sample; [ ] = another dose, or the depositor's remark. An excerpt weighted towards active compounds, which were near 7.5% of everything screened. Calls come from the whole dose curve; as a rule, active = well fitted curve in the direction sought with a large enough effect; inconclusive = small, poorly fitted or top-dose-only effect, or another doubt; inactive = no such curve, though single readings can be large; an effect the other way counts as inactive or inconclusive. Potency is the fitted concentration of half-maximal effect.
SMILES,SMN2 splice up,NPC1 prom act,FLuc modulator,ELG1 genotox,KinaseGlo FLuc,Rab9 prom act
CCOc1ccc(N/C=C/C(=O)c2ccc3ccccc3c2)c([N+](=O)[O-])c1,2.51µM*,2µM*,0.849µM*,15.9%,7.1%,2µM*
Cc1cc(C(=O)Nc2ccc(Br)cn2)sc1C,nt,1µM*,nt,?,nt,2.24µM*
CCOCCn1cnc2sc(C(=O)Nc3nc(C)c(C(=O)OCC)s3)c(C)c2c1=O,-11.6%,-9.1%,2.39µM*,12.0%,-2.0%,1.9%
COc1ccc2oc(=N)c(C(=O)Nc3ccccc3Cl)cc2c1,nt,3.55µM*,0.536µM*,?,nt,2.51µM*
O=C(Nc1ccncc1)c1ccc2c(c1)OCCO2,-25.8%,0.0%,16.9µM*,4.6%,-9.3%,8.5%
N#Cc1c(NC(=S)NC(=O)C2CCCC2)sc2c1CCCCC2,nt,19.3%,?,1.1%,nt,?
O=C(OCc1cc(=O)n2c(n1)sc1ccccc12)c1ccc(O)cc1,20µM*,9.4%,?,?,-2.2%,18.0%
COc1ccc(-c2nn(-c3ccccc3)cc2/C=C(\CC(=O)O)c2nc3ccccc3s2)cc1OC,-5.0%,2.6%,9.53µM*,2.0%,-0.3%,-0.6%
COc1ccccc1C(=O)NNC(=O)c1ccccc1F,25.1µM*,?,15.1µM*,?,-20.5%,29.1%
CCc1nnc(SCC(=O)Nc2ccc(N3CCOCC3)cc2)n1C,nt,-0.9%,21.3µM*,9.4%,nt,6.2%
COc1cccc2c(C)cc3nnc(SCC(=O)Nc4ccc(C)cc4)n3c12,nt,nt,-15.2%,nt,nt,nt
O=C(c1cc(-c2ccc3c(c2)OCO3)on1)N1CCN(c2ccc(F)cc2)CC1,-16.9%,-2.0%,15.1µM*,-0.3%,1.1%,4.3%
COc1ccccc1N1C(=O)S/C(=C\c2ccc(C)s2)C1=O,nt,?,-20.7%,?,nt,3.55µM*
COc1ccc(C(=O)N/N=C/c2c(CO)cnc(C)c2O)cc1,-72.7%,1.3%,21.3µM*,-10.2%,-1.7%,0.1%
CCOc1ccc(NC(=O)Cc2cccc3ccccc23)c([N+](=O)[O-])c1,-12.5%,-6.7%,4.9%,-0.7%,1.3%,-4.6%
Cc1ccc(-n2ncc3c(=O)n(CC(=O)N(C)C)cnc32)cc1C,nt,21.3%,?,14.8%,nt,29.6%
COc1ccc(/C=C2\N=C(c3ccc(C)cc3)OC2=O)cc1,nt,-2.3%,?,0.4%,nt,3.8%
CC(C)(C)C(=O)Nc1ccc2oc(-c3cc(F)c(F)cc3Cl)nc2c1,25.5%,?,2.69µM*,5.17µM*,-0.3%,4.47µM*
COc1ccc2c(Cc3c4ccccc4cc4ccccc34)cncc2c1O,-5.3%[9.22 µM],nt,nt,nt,-3.4%[7.66 µM],nt
COCCCNC(=O)c1ccc2nc(Cc3ccc(OC)cc3)oc2c1,nt,3.98µM*,16.9µM*!,20.6µM*,nt,2.24µM*
Cc1nc2c(sc3nc4c(cc32)COC(C)(C)C4)c(=O)n1CC(=O)NCc1ccco1,12.6µM*,-6.5%,8.49µM*,?,-10.4%,?
CC(=O)Nc1cccc(C(=O)N/N=C/c2c[nH]c3ccccc23)c1,nt,27.6%,15.1µM*,3.9%,nt,22.7%
CC(C)(C)SCCNC(=O)/C=C/c1ccc(F)cc1,?,21.8%,?,17.9%,-1.7%,24.0%
N=c1oc2ccc(Br)cc2cc1C(=O)NCc1ccccc1,nt,-5.9%,-0.8%,13.9%,nt,6.0%
CCOC(=O)[C@H]1[C@H]2COc3cc(OC)ccc3[C@@H]2N2C(=O)N(c3ccc(Cl)cc3)C(=O)[C@@]12C,nt,-4.4%,0.7%,-2.6%,nt,-2.7%
SMILES,SMN2 splice up,NPC1 prom act,FLuc modulator,ELG1 genotox,KinaseGlo FLuc,Rab9 prom act
O=C(O)c1ccc(Nc2nc(-c3ccccc3)nc3ccccc23)cc1,nt,-3.8%,21.3µM*,-5.6%,nt,-8.9%
CCOC(=O)c1ccccc1NC(=O)CSc1ccc(-c2sc(C)nc2C)nn1,nt,nt,-12.6%,nt,nt,nt
COc1ccc(Cn2cc(C(=O)c3ccc(C)c(C)c3)c(=O)c3ccccc32)cc1,-34.1%,nt,-14.9%,nt,nt,nt
Cc1ccc(CN2CCC(CNC(=O)c3cc4ccc5cccnc5c4[nH]3)CC2)cc1,nt,nt,-2.0%,nt,nt,nt
COc1ccc(Cn2c(C3CC3)nc3ccc(NC(=O)C4CC4)cc3c2=O)cc1,11.2µM*,1.41µM*,4.26µM*,2.59µM*,-6.8%,1.58µM*
COc1ccc(OC)c(-c2nn(-c3ccccc3)cc2C(=O)N2CCc3ccccc3C2)c1,nt,-1.8%,2.1%,-0.1%,nt,1.1%
COc1ccccc1Nc1nc(-c2cccc(N3C(=O)c4ccccc4C3=O)c2)cs1,5.9%,-1.0%,6.75µM*,1.5%,-0.1%,-3.9%
O=C(COc1ccccc1[N+](=O)[O-])N/N=C/c1cccs1,1.8%,14.5%,-12.5%,9.8%,0.0%,11.9%
CCOc1ccc(NC(=O)c2oc3ccccc3c2NC(=O)Cc2cccs2)cc1,-7.4%,nt,1.7%,nt,nt,nt
Cc1ccc(C(=O)/C=C2/NC(=O)CS2)cc1,20µM*,24.6%,6.75µM*,16.6%,-3.1%,?
COc1ccc(Nc2nc3ccccc3n3cnnc23)cc1,?,-4.0%,-12.7%,4.7%,17.2%,-3.1%
COc1ccc(C(=O)c2sc(Nc3ccccc3F)nc2N)cc1,nt,2.82µM*,10.7µM*,?,nt,2.24µM*
C/C(=N\NC(=O)c1csc(C)c1C)c1ccc(C)s1,?,?,?,?,-6.5%,?
O=C(/C=C/c1ccco1)Nc1ccc(N2CCCC2)cc1,15.8µM*,3.55µM*,2.39µM*,?,-8.7%,2.82µM*
Cc1ccc(C(=O)NCc2nnc(SCC(=O)Nc3ccccc3)n2C)cc1,-1.7%,0.0%,21.3µM*,-1.9%,-2.1%,-2.3%
CCCCc1ccc(-n2nc3cc(C)c(NC(=O)c4ccc(C#N)cc4F)cc3n2)cc1,-5.3%,nt,-1.6%,nt,nt,nt
Cc1nc(-c2ccccn2)nc(N(C)c2ccccc2)c1Cl,nt,-0.5%,15.1µM*,-8.9%,nt,-2.0%
Cc1ccc(S(=O)(=O)Nc2cc3c4c(c2)CCN4C(=O)CC3)cc1,nt,-8.2%,-1.1%,10.3µM*,nt,3.3%
COc1ccc(C(=O)Nc2nc(CC(=O)NCCc3cccc(OC)c3)cs2)cc1,nt,13.8%,13.5µM*,-4.9%,nt,1.2%
CC(C)C(OC(=O)c1ccccc1)c1nccc2ccccc12 (stereo not given),nt,?,16.9µM*,?,nt,?
O=C(NCCc1ccccc1)c1cccc(N2CCCC2=O)c1,nt,0.501µM*,2.13µM*,?,nt,0.316µM*
COc1cccc(NC(=S)N/N=C2/CCCCc3ccccc32)c1,28.2µM*,10.4%,13.5µM*,14.2%,2.2%,24.1%
CSc1ccccc1OCc1cc(C(=O)N(C)Cc2nonc2C)no1,nt,2.24µM*,13.5µM*,?,nt,2µM*
CCc1ccc(CN(C(=O)c2cc3ccccc3oc2=O)C2CCS(=O)(=O)C2)cc1 (stereo not given),17.8µM*,2.82µM*,19µM*,?,-11.9%,3.98µM*
